Assay in all cases: PBM binding z-score (relative to random genomic background probes); higher = stronger binding; sequences stand for … in GC…GCGATTGACAGCGTAGAATGAAGG
The subject of test [1] is RARb homodimer (NR concentration 270 nM). The procedure, abridged:
(§1)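 Ligand-free nuclear receptor dimers were applied to custom Agilent 4×180K protein-binding microarrays whose double-stranded probes carried direct-repeat seeds, single-nucleotide variants, half-site ablations and random human genomic background sequences in 34-nt variable regions. Incubation lasted 1 h. Binding z-scores were computed against the random background probes from regression-normalized fluorescence.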

Test [2] concerns RARg:RXRa (NR concentration 270 nM, RXRa partner concentration 90 nM). The procedure, abridged: as §1
In test [3] the test system is RARg homodimer (NR concentration 270 nM). The procedure, abridged:
as §1

The subject of test [4] is RXRa DBDmut IVT, anti-RXR (DBD mutation: RXRa K156A/R161A, NR concentration 90 nM). The procedure, abridged:
as §1

Test [5] concerns RXRa homodimer (NR concentration 180 nM). The procedure, abridged:
as §1

In test [6] the test system is THRa:RXRa (NR concentration 90 nM, RXRa partner concentration 90 nM). The procedure, abridged: as §1
For test [7], the system named is THRa homodimer (NR concentration 90 nM). The essentials: as §1
Test [8] deals with VDR homodimer (NR concentration 270 nM). The procedure, abridged: as §1

For CTATGTAGGTTAAGGGGGTAATTCAGTTTGAAAG, the PBM binding z-score in test [1] came to 1.84; in test [2] it was 2.06; in test [3], 1.59; in test [4], 1.27; in test [5], 1.95; in test [6], 2.44. Further, the PBM binding z-score in test [7] came to 1.35; in test [8] it was 1.41.

Consider CTATGAAGGTTAAGGGGGTCATTCAGTTTGAAAG, for which the PBM binding z-score came out at 4.39 in test [1]; 5.59 in test [2]; 4.32 in test [3]; 2.92 in test [4]; 6.52 in test [5]; 3.97 in test [6]. Further, the results for the PBM binding z-score in test [7] and in test [8] were 2.22 and 6.88, respectively.

For the sequence GACACAGGGTCAGCTAGAGGCCAGAGTATGGAAA, the PBM binding z-score was 3.17 in test [1]; 6.46 in test [2]; 4.41 in test [3]; 1.3 in test [4]; 4.1 in test [5]; 3.1 in test [6]. For the same sequence, the PBM binding z-score in test [7] was -0.0446; in test [8] it was 0.591.

In the case of CCTAGCAGGCCACGGTCACTCAAGCATTTCGCTT, the PBM binding z-score in test [1] was 1.74; in test [2], 0.739; in test [3], 1.19; in test [4], 0.229; in test [5], 0.221; in test [6], 0.45. Further, the values for the PBM binding z-score in test [7] and in test [8] were 0.288 and -0.0513, respectively.

As to CGAACTAGCTCACCAGGACAGTGAAGAGGTTGGA, the PBM binding z-score in test [1] was 0.0882; in test [2], -0.448; in test [3] it was -0.336; in test [4], 0.0205; in test [5] it was -0.153; in test [6], 0.96. The PBM binding z-score in test [7] is 0.613; in test [8] it was -0.481.

For the sequence ATATGTAGGCTAGGGTCATTCAGAAAGTAGGGAA, the PBM binding z-score is 2.44 in test [1]; 3.25 in test [2]; 2.17 in test [3]; 2 in test [4]; 4.11 in test [5]; 3.74 in test [6]. The PBM binding z-score in test [7] was found to be 2.36; in test [8], 2.49.

With CCGAGTAGGTTATGAGGGGGCATTCAGTGCGAAT, the PBM binding z-score was 2.32 in test [1]; 2.98 in test [2]; 2.83 in test [3]; 1.66 in test [4]; 1.95 in test [5]; 3.88 in test [6]. Besides, the values for the PBM binding z-score in test [7] and in test [8] were 1.86 and 3.74, respectively.

For the origin of these results see the supplement of paper PMC6555819.
